# Active and inactive are the calls of the source. How the source made its calls: active means hit-call score of the fitted dose curve at least 0.9, where 1 is the maximum; inactive means score below 0.9.
# Assays:
# [1] = read-out: Tissue Factor, F3 (gene 2152); assay: BSK_CASM3C_TissueFactor: BioMAP Diversity Plus: CASM3C Assay for Tissue Factor Biomarker Activity (AID 2283052); conditions: primary human coronary artery smooth muscle cells; actives raise or lower the signal;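 further: cell surface tissue factor protein level read by ELISA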
# [2] = read-out: Interferon-gamma inducible Protein 10 (IP10), CXCL10 (gene 3627); assay: BSK_hDFCGF_IP10: BioMAP Diversity Plus: hDFCGF Assay for Interferon-gamma inducible Protein 10 (IP10) Biomarker Activity (AID 2283053); conditions: primary human foreskin fibroblasts; actives raise or lower the signal
# Outline: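 Chemical-treated human skin fibroblasts (primary) were sampled at 24 h for IP-10 by ELISA. Both increases and decreases relative to DMSO were scored.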
# [3] = read-out: Urokinase-type plasminogen activator receptor (uPAR), PLAUR (gene 5329); assay: BSK_CASM3C_uPAR: BioMAP Diversity Plus: CASM3C Assay for Urokinase-type plasminogen activator receptor (uPAR) Biomarker Activity (AID 2283054); conditions: primary human coronary artery smooth muscle cells; actives raise or lower the signal;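 further: cell-surface uPAR protein level quantified by ELISA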
# [4] = read-out: Vascular cell adhesion molecule 1 (VCAM1), VCAM1 (gene 7412); assay: BSK_CASM3C_VCAM1: BioMAP Diversity Plus: CASM3C Assay for Vascular cell adhesion molecule 1 (VCAM1) Biomarker Activity (AID 2283055); conditions: primary human coronary artery smooth muscle cells; actives raise or lower the signal;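 further: VCAM-1 protein level quantified by ELISA on the cells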
# [5] = read-out: Collagen III, COL3A1 (gene 1281); assay: BSK_hDFCGF_CollagenIII: BioMAP Diversity Plus: hDFCGF Assay for Collagen III Biomarker Activity (AID 2283056); conditions: primary human foreskin fibroblasts; actives raise or lower the signal
# Outline: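 hDFCGF primary human dermal fibroblasts; 24 h chemical exposure; collagen III by ELISA; bidirectional curve fit vs DMSO baseline (gain or loss of signal).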
# [6] = read-out: Epidermal growth factor receptor (EGFR), EGFR (gene 1956); assay: BSK_hDFCGF_EGFR: BioMAP Diversity Plus: hDFCGF Assay for Epidermal growth factor receptor (EGFR) Biomarker Activity (AID 2283057); conditions: primary human foreskin fibroblasts; actives raise or lower the signal
# Outline: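 Cell-based multiplexed assay in primary human foreskin fibroblasts. EGFR is read by ELISA 24 h after treatment and compared with DMSO controls.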
# [7] = read-out: Interleukin-8 (IL8), CXCL8 (gene 3576); assay: BSK_hDFCGF_IL8: BioMAP Diversity Plus: hDFCGF Assay for Interleukin-8 (IL8) Biomarker Activity (AID 2283058); conditions: primary human foreskin fibroblasts; actives raise or lower the signal
# Outline: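 ELISA read-out of IL-8 from primary human foreskin fibroblast cultures taken 24 h after dosing; values are bidirectional fits relative to DMSO vehicle.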
# [8] = BSK_hDFCGF_Proliferation: Cell Proliferation Assessment in the BioMAP Diversity Plus: hDFCGF Assay (AID 2283059); conditions: primary human foreskin fibroblasts;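 further: curves fitted for both rise and fall of signal versus DMSO baseline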
# Outline: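 Primary human foreskin fibroblasts, sub-confluent; […]; 10% TCA fix, 0.1% SRB stain, A560 total protein. Gain/loss fitted bidirectionally vs DMSO control.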
# [9] = read-out: Macrophage colony-stimulating factor (MCSF), CSF1 (gene 1435); assay: BSK_hDFCGF_MCSF: BioMAP Diversity Plus: hDFCGF Assay for Macrophage colony-stimulating factor (MCSF) Biomarker Activity (AID 2283060); conditions: primary human foreskin fibroblasts; actives raise or lower the signal
# Outline: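 ELISA read-out of M-CSF in human dermal foreskin fibroblast cultures, 24 h after chemical dosing; gain or loss of signal fitted bidirectionally relative to DMSO baseline.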
# [10] = BSK_hDFCGF_SRB: Viability Assessment in the BioMAP Diversity Plus: hDFCGF Assay (AID 2283061); conditions: primary human foreskin fibroblasts;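 further: cells exposed to compound for 24 h before the read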
# Outline: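 Primary human foreskin fibroblasts; 24 h post-dose; fixed 10% TCA, stained 0.1% SRB, A560 read; total protein as overt cytotoxicity measure; curves fit bidirectionally vs DMSO control.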
SMILES,outcome [1],outcome [2],outcome [3],outcome [4],outcome [5],outcome [6],outcome [7],AC50 [8],outcome [9],outcome [10],outcome [8],AC50 [2],AC50 [4],AC50 [5],AC50 [7],AC50 [9],AC50 [10],AC50 [3],AC50 [6]
Oc1ccc2ccccc2c1N=Nc1ccccc1,inactive,inactive,inactive,inactive,inactive,inactive,inactive,5.03 µM (active),inactive,inactive,,,,,,,,,
Cc1ccc(C)c(O)c1C,inactive,inactive,inactive,inactive,inactive,inactive,inactive,,inactive,inactive,inactive,,,,,,,,
COC(=O)c1ccc(O)cc1,inactive,inactive,inactive,inactive,inactive,inactive,inactive,,inactive,inactive,inactive,,,,,,,,
CCCCCCCCCCCCCO,inactive,,inactive,,,inactive,,8.61 µM (active),,,,13.2 µM (active),28.3 µM (active),12.9 µM (active),29.9 µM (active),13.7 µM (active),13.1 µM (active),,
CC1(C)NC(=O)NC1=O,inactive,inactive,inactive,inactive,inactive,inactive,inactive,,inactive,inactive,inactive,,,,,,,,
COc1cc(-c2nc(NC(=O)c3cc4cc(C)cc(C)c4n3CC(=O)O)sc2CCC2CCCCC2)c(OC)cc1Cl,inactive,,,,,inactive,,0.128 µM (active),,,,0.46 µM (active),10.2 µM (active),0.203 µM (active),2.36 µM (active),0.42 µM (active),0.771 µM (active),6.56 µM (active),
CN1CCN(Cc2cc(-c3ccc4[nH]c(=O)oc4c3)co2)[C@@H](c2ccc(F)cc2)C1,inactive,inactive,inactive,inactive,inactive,inactive,inactive,,,,,,,,,8.77 µM (active),17.6 µM (active),,
CC(CO)OC(C)CO (stereo not given) (tested in a mixture with another compound),inactive,inactive,inactive,inactive,inactive,inactive,inactive,,inactive,inactive,inactive,,,,,,,,
CCCCCCCCCCCCCCCCCC(=O)O,inactive,inactive,inactive,inactive,inactive,inactive,inactive,,inactive,inactive,inactive,,,,,,,,
NCC1(Cc2noc(=O)[nH]2)CCCCC1,inactive,inactive,inactive,inactive,inactive,inactive,inactive,,inactive,inactive,inactive,,,,,,,,
C1CCC(SSC2CCCCC2)CC1,inactive,,inactive,,,inactive,inactive,,,,,30.4 µM (active),28.8 µM (active),11.7 µM (active),,20 µM (active),32.2 µM (active),,
CC1=C(/C=C/C(C)=C/C=C/C(C)=C/CO)C(C)(C)CCC1,inactive,,inactive,inactive,inactive,,inactive,,,,,27.4 µM (active),,,,24.2 µM (active),37.8 µM (active),,27.8 µM (active)
CNCc1cc(F)ccc1Oc1ccc(Cl)c(Cl)c1,inactive,inactive,inactive,inactive,inactive,inactive,inactive,23.8 µM (active),inactive,inactive,,,,,,,,,
Cc1ccc(Cl)cc1,inactive,inactive,inactive,inactive,inactive,inactive,inactive,0.148 µM (active),inactive,inactive,,,,,,,,,
Cc1c(C(=O)O)c(O)cc2c1C(=O)c1c(O)c([C@@H]3O[C@H](CO)[C@@H](O)[C@H](O)[C@H]3O)c(O)c(O)c1C2=O,inactive,inactive,inactive,inactive,inactive,inactive,inactive,3.88 µM (active),inactive,inactive,,,,,,,,,
Cc1cc(NC(=O)C(=O)O)cc(C)c1Oc1ccc(O)c2c1CCC2,inactive,inactive,inactive,inactive,inactive,inactive,inactive,,inactive,inactive,inactive,,,,,,,,
Cc1cccc([N+](=O)[O-])c1C,inactive,inactive,inactive,inactive,inactive,inactive,inactive,,inactive,inactive,,,,,,,,,
Cc1cccc(C)c1O,inactive,inactive,inactive,inactive,inactive,inactive,inactive,,inactive,inactive,,,,,,,,,
Cc1ccc(C(C)C)c(O)c1,inactive,inactive,inactive,inactive,inactive,inactive,inactive,,inactive,inactive,inactive,,,,,,,,
O=c1[nH]cc(F)c(=O)[nH]1,inactive,inactive,inactive,inactive,inactive,inactive,inactive,,inactive,inactive,,,,,,,,,
O=C(O)Cc1ccccc1Nc1c(Cl)cccc1Cl,inactive,inactive,inactive,inactive,,inactive,inactive,20 µM (active),inactive,inactive,,,,20 µM (active),,,,,

SMILES,outcome [1],outcome [2],outcome [3],outcome [4],outcome [5],outcome [6],outcome [7],AC50 [8],outcome [9],outcome [10],outcome [8],AC50 [2],AC50 [4],AC50 [5],AC50 [7],AC50 [9],AC50 [10],AC50 [3],AC50 [6]
Nc1ccc2c(c1)C(=O)c1ccccc1C2=O,inactive,inactive,,inactive,inactive,inactive,inactive,4.98 µM (active),inactive,inactive,,,,,,,,20 µM (active),
Cc1nc(C)nc(N2C[C@@H](C)N(c3ccnc([C@@H](C)O)n3)[C@@H](C)C2)n1,inactive,inactive,inactive,inactive,inactive,inactive,inactive,,inactive,inactive,inactive,,,,,,,,
Nc1ccccc1N,inactive,inactive,inactive,,inactive,inactive,inactive,16 µM (active),inactive,inactive,,,4.05 µM (active),,,,,,
c1cc(-c2ccncc2)ccn1,inactive,inactive,inactive,inactive,inactive,inactive,inactive,,inactive,inactive,,,,,,,,,
Nc1ccc(S(=O)(=O)c2ccc(N)cc2)cc1,inactive,inactive,inactive,inactive,inactive,inactive,inactive,,inactive,inactive,,,,,,,,,
CC1(C)CC(N=C=O)CC(C)(CN=C=O)C1 (stereo not given),inactive,inactive,inactive,inactive,inactive,inactive,inactive,,inactive,inactive,inactive,,,,,,,,
COc1ccc2c(c1)c(CC(=O)O)c(C)n2C(=O)c1ccc(Cl)cc1,inactive,inactive,inactive,inactive,,inactive,inactive,13.1 µM (active),inactive,inactive,,,,20 µM (active),,,,,
CCCCCCCCCCCC(=O)OC,inactive,inactive,inactive,inactive,inactive,inactive,inactive,28.9 µM (active),inactive,inactive,,,,,,,,,
Oc1ccc2c(c1)OC[C@@H](N1CCC(O)(c3ccc(F)cc3)CC1)[C@H]2O,inactive,inactive,inactive,inactive,inactive,inactive,inactive,,inactive,inactive,,,,,,,,,
COc1cc(C=O)ccc1O,inactive,inactive,inactive,inactive,inactive,inactive,inactive,,inactive,inactive,,,,,,,,,
CCOC(=O)CCC(=O)OCC,inactive,inactive,inactive,inactive,inactive,inactive,inactive,,inactive,inactive,,,,,,,,,
COc1ccc(C)cc1N,inactive,inactive,inactive,inactive,inactive,,inactive,,inactive,inactive,inactive,,,,,,,,
CC(=O)OC/C=C(\C)CCC=C(C)C,inactive,inactive,inactive,inactive,inactive,inactive,inactive,,inactive,inactive,,,,,,,,,
Cc1cccc(Nc2cc(Cl)nc(SCC(=O)O)n2)c1C,inactive,inactive,inactive,inactive,inactive,,inactive,,inactive,inactive,inactive,,,,,,,,
CCOC(=O)C(C)(C)Oc1ccc(Cl)cc1,inactive,inactive,inactive,inactive,inactive,inactive,inactive,,inactive,inactive,,,,,,,,,
CC(C)c1ccc(C(=O)N=C(N)N)cc1S(C)(=O)=O,inactive,inactive,inactive,inactive,inactive,,inactive,,inactive,inactive,inactive,,,,,,,,
CC(=O)Oc1ccccc1C(=O)O,inactive,inactive,inactive,inactive,inactive,inactive,inactive,,inactive,inactive,,,,,,,,,
NC(=O)Cn1c(=O)cc(CCN2CCN(c3nccc4sccc34)CC2)c2ccc(F)cc21,inactive,inactive,inactive,inactive,inactive,,inactive,,inactive,inactive,inactive,,,,,,,,
COCCOCCOC,inactive,inactive,inactive,inactive,,,inactive,,inactive,inactive,inactive,,,0.148 µM (active),,,,,
CN1CCCC1=O,inactive,inactive,inactive,inactive,inactive,inactive,inactive,,inactive,inactive,,,,,,,,,

# Reference: PubChem BioAssay (EPA / NIEHS)
